# Sampled rows, rich in hits. Any-hit rate of the full collection: about 5.3%.
# Mot1-301 SUMO: inhibitors of SUMOylation pathway: yeast Mot1-301 growth rescue. growth rescue, % at 18.8 µM. S. cerevisiae Mot1-301 growth rescue, ATP luminescence, 38.5C; percent above DMSO median, 100 means doubled. 1% of 320,000 active. AID 2716;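 active = every valid replicate shows activation above 250% relative to neutral control wells; inactive = the rest, any valid replicate at or below 250%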
# HIF activator: HIF pathway transcriptional activation | 0.32% of 300,000 active | activation, % at 7.5 µM (by protocol) | U2OS HRE-luciferase reporter, luminescence; normalized: DMSO 0%, desferrioxamine 100%;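 active = mean activation of at least 10% of the iron chelator positive control signal, with at least half of replicates also reaching 10%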
# ALR H2O2 inh: human ALR oxidase inhibition via reduced H2O2; purified ALR, DTT oxidation, H2O2 HRP-luminol luminescence; P55789; inhibition, % (test concentration not listed); 3.8% of 290,000 active; AID 485317;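 active = mean replicate inhibition above about 79%, with every replicate also reaching it, limit read from the data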
# Target sequence (P55789 whole entry, looked up): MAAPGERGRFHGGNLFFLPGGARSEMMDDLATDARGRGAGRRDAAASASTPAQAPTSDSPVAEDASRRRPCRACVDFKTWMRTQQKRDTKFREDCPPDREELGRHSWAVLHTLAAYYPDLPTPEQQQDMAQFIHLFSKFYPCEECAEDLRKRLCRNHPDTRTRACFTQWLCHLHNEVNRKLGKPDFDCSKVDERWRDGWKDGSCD
# M18AAP inhibitor: blocks P. falciparum M18 aspartyl aminopeptidase. recombinant PfM18AAP, H-Glu-NHMec fluorogenic cleavage. inhibition, % at 7.35 µM. 1.2% of 290,000 active. AID 1822;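 active = inhibition above the campaign mean inhibition over all tested compounds plus 3 SD, cut at about 28% in these data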
# A number is an active result; i = inactive; ? = inconclusive; nt = no result shown; + = active, no number.
SMILES,Mot1-301 SUMO,HIF activator,ALR H2O2 inh,M18AAP inhibitor
O=C(Nc1cccc2ccccc12)OCc1cncs1,i,i,i,i
CC(=O)Nc1ccc2c(c1)nc1n2CCSC1,i,i,99.3,i
COc1ccc(N(CC(=O)NCCc2ccccc2)C(=O)c2csnn2)cc1,i,i,i,i
CN1C(=O)CC(N2CCN(C(c3ccccc3)c3ccccc3)CC2)C1=O (configuration not stated),i,i,i,i
COc1cc(-c2cc[n+](C)cc2)ccc1O,i,i,99.0,nt
O=C(O)C1C2CCC(O2)C1C(=O)Nc1ccc(Cl)cc1F (configuration not stated),633.0,i,i,i
O=C(NCC1CCCO1)c1sc2cc(Cl)ccc2c1Cl (configuration not stated),i,9.9,i,i
COc1cc(-c2nc(-c3ccccc3)c(-c3cccs3)[nH]2)cc(OC)c1O,i,i,98,i
COc1ccccc1C(=O)Nc1ccc2c(c1)nc1n2CCSC1,i,nt,99.0,i
COCc1nnc(NC(=O)c2ccc(S(=O)(=O)N(CC(C)C)CC(C)C)cc2)o1,i,i,95.3,i
COCCNC(=O)c1onc(CCl)c1C(=O)OC,i,i,i,i
O=C(Cn1nc2n(c1=O)-c1ccccc1SC2)N/N=C/c1cccnc1,i,i,i,i
O=c1cnnc(Nc2ccc(Nc3ccccc3)cc2)[nH]1,i,i,100,i
Brc1ccc(CN2CCN(c3ccccc3)CC2)o1,i,i,97,i
O=[N+]([O-])c1ccc(CSc2ncnc3ccccc23)cc1,i,i,99,i
O=C(CCc1nnc(-c2ccsc2)o1)NCc1ccccc1OC(F)(F)F,i,i,i,i
C=CC[n+]1c(-c2ccc(C)cc2)csc1Nc1c(C)n(C)n(-c2ccccc2)c1=O,i,i,99,i
COc1ccccc1Nc1nc(C)cs1,i,i,99,i
CCOC(=S)SCc1cn2ccccc2n1,i,i,97.8,i
COc1ccc(S(=O)(=O)N2CCC(C(=O)NC3CCCCC3)CC2)cc1OC,i,i,i,nt
CC/C(=N\Nc1ccc([N+](=O)[O-])cc1[N+](=O)[O-])c1ccc(O)cc1,i,i,i,i
CCOC(=O)Nc1nc2ccccc2s1,nt,i,i,i
Cc1n[nH]c(=S)n(/N=C/c2cccs2)c1=O,i,i,i,i
COc1ccc(CN2CCNC(=O)C2CC(=O)NC2CCCC2)c(OC)c1 (configuration not stated),i,55,i,i
COc1ccc([N+](=O)[O-])cc1NC(=O)CSCc1cc(C)cc(C)c1,nt,i,i,i
SMILES,Mot1-301 SUMO,HIF activator,ALR H2O2 inh,M18AAP inhibitor
Cc1ccccc1N1CC(C(=O)N2CCCCCC2)CC1=O (configuration not stated),i,i,i,nt
CC(=O)c1ccc(S(=O)(=O)N2CCN(C(=O)CSC(=S)N3CCCC3)CC2)cc1,i,i,nt,nt
CCCCOc1ccc(C2CC(=O)NC2=O)cc1 (configuration not stated),i,i,i,i
Cc1cc(C(=O)COC(=O)c2ccc(O)cc2)c(C)n1-c1ccccc1F,i,i,nt,i
C/C(N)=C(/C#N)C(=O)CSc1nnc(Nc2c(C)cccc2C)s1,337,i,i,i
CCOC(=O)C1(CCCc2ccccc2)CCN(C(=O)CCOC)CC1,600,i,i,i
O=C(O)c1cccc(N/N=C/c2ccc(-c3ccccc3)cc2)c1,nt,i,nt,i
CCOC(=O)c1c(-c2ccc(C)cc2)csc1NC(=O)CCN1CCOCC1,i,i,92,i
CCS(=O)(=O)C1=NN2C(=N)/C(=C\c3ccc(OS(=O)(=O)c4ccccc4)c(OC)c3)C(=O)N=C2S1,i,i,?,i
COC(=O)c1cc(NC(=O)CSc2nnc(CN3CCOCC3)n2C)ccc1Cl,i,i,i,i
COc1ccccc1CNS(=O)(=O)c1cccs1,i,i,i,i
COc1ccc2oc(-c3ccc(C)c(NC(=O)c4ccc(N5CCOCC5)c([N+](=O)[O-])c4)c3)nc2c1,i,i,i,i
CC1=C/C(=N\Nc2ccccc2[N+](=O)[O-])CC(C)(C)C1,i,i,98.3,i
CCCCC(=O)Nc1ccc2c(c1)nc1n2CCSC1,i,i,98.9,i
COc1cc(C(=O)CCN2CCC(c3ccccc3)C2)cc(OC)c1OC (configuration not stated),i,i,98.1,i
Nc1nc(Nc2ccccc2F)nc(NCc2ccco2)c1[N+](=O)[O-],303.6,i,nt,i
COc1cc(/C=N/N2CCN(c3ccccc3)CC2)cc(OC)c1OC(C)=O,i,i,97.4,i
N#Cc1ccc(C(=O)NCCCSc2ccccc2)cc1,i,i,i,i
Cc1c([N+](=O)[O-])c(C(=O)Sc2ccc(Br)cc2)nn1C,i,i,99,i
CN(C)S(=O)(=O)c1ccc(SCC(=O)N2CC(=O)Nc3ccccc32)nc1,i,nt,i,nt
Cc1nnc(SCC(=O)NC2CCCCCC2)n1N,i,nt,i,nt
COc1cc(C(=S)N2CCC(C(N)=O)CC2)ccc1O,i,nt,i,i
Cc1cccc(C)c1NC(=O)CSc1nnc(C)c(=O)[nH]1,i,i,i,i
Cc1ccc(C)c(NCC(=O)c2ccc(Cl)cc2)c1,i,i,i,28
CCOc1ccc(C(C)=O)cc1CN1C(=O)NC(C)(C2CC2)C1=O (configuration not stated),i,i,i,i
SMILES,Mot1-301 SUMO,HIF activator,ALR H2O2 inh,M18AAP inhibitor
CNC(=O)Cn1nc(-c2ccc(C)cc2)c2ccccc2c1=O,i,i,i,i
Cn1c(NNC(=O)c2cccc3ccccc23)cc(=O)n(C)c1=O,i,i,i,i
Cc1ccc(CN2C(=O)CCC2C(=O)N2CCN(c3ccc(F)cc3)CC2)cc1 (configuration not stated),i,i,91.1,i
C[C@@H]1O[C@@H](OC2C(O)C(OCCc3ccc(O)c(O)c3)OC(CO)C2OC(=O)/C=C/c2ccc(O)c(O)c2)[C@H](O)[C@H](O)[C@H]1O (some centres not stated),i,i,99.0,nt
Cc1ccc(N2C(=O)CN(Cc3cccs3)C2=S)cc1C,i,i,96,i
Cc1nc2ccc(Nc3ccncc3)cc2s1,i,i,i,i
COc1ccccc1N(C)S(=O)(=O)c1ccc(C(=O)Nc2nc(C)cs2)cc1,i,i,i,i
O=C(Nc1ccc(-c2csc(Nc3cccc(C(F)(F)F)c3)n2)cc1)c1ccccc1,i,i,i,nt
Nc1ccc2nc(-c3ccc(-c4nc5ccc(N)cc5[nH]4)cc3)[nH]c2c1,i,i,99,i
CC1OC(Oc2c(-c3cc(O)c(O)c(O)c3)oc3cc(O)cc(O)c3c2=O)C(O)C(O)C1O (configuration not stated),nt,i,nt,44.9
COC(=O)N/N=C/c1sc(N2CCCCC2)nc1-c1cccs1,i,i,98,i

# Source: PubChem
